Bioassay records as filed in PubChem BioAssay.
The list is not random: actives were taken first. Their share in the collection is about 3.5%.
mHTT-CaM PPI inh = mutant huntingtin-calmodulin interaction inhibitors – biochemical, AlphaScreen, primary screen; P42858; AlphaScreen His-mHTT/GST-CaM binding, luminescence; inhibition, % at 15 µM; 190,000 tested, 3.6% active; AID 1671202, 2021;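 also: 0% = both proteins with DMSO and 100% = one protein alone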
Pf apPOL inh = Pf-apPOL inhibitors, biochemical, fluorescence; Plasmodium falciparum apicoplast DNA polymerase (apPOL); Recombinant Pf-apPOL, molecular beacon fluorescence, 1.5 h; inhibition, % at 10 µM; 210,000 tested, 0.25% active; AID 1794808, 2022
* hit, by the source's call; . = no result given; ! = a repeat was not active. Rule as the data show it: active = inhibition above about 50%; inactive = the rest.

SMILES | mHTT-CaM PPI inh | Pf apPOL inh
O=c1ccc(-c2ccccc2)nn1CCc1nc(-c2ccc(F)cc2)no1 | 8.0 | -3.7
CNC(=O)c1cc2cccc3c2n1CC(C)S3 (centres undefined) | 0.1 | -6.0
O=C1c2ccccc2NC(c2ccc(Cl)cc2Cl)N1O (centres undefined) | 32.0 | -4.1
OC1(c2ccccc2)Oc2ccccc2N=C1c1ccccc1 (centres undefined) | 2.7 | .
c1ccc(-c2nc(-c3cccnc3)[nH]c2-c2ccccc2)cc1 | . | -3.3
O=C(c1ccc(F)cc1)N1CCN(c2ccccc2)CC1 | -2.5 | -2.6
COCCN1C(=O)c2ccccc2C(C(=O)Nc2ccc(OC)cc2OC)C1c1ccc(F)cc1 (centres undefined) | 14.0 | 4.0
c1cncc(-c2noc(CN3CCCCC3c3nc(C4CC4)no3)n2)c1 (centres undefined) | 1.8 | -5.5
O=C1/C(=C/c2ccc(F)cc2F)Sc2ccccc21 | 11.0 | -5.3
CC(=O)Nc1cc(C(=O)NC2CCCC(C)C2C)ccc1S(=O)(=O)c1ccc(Cl)cc1 (centres undefined) | 5.0 | 71.4*
CCCN1C(=O)c2ccc(C(=O)c3ccc(C(=O)O)cc3)cc2C1=O | -2.9 | 1.4
O=C1NC(=Nc2ccccc2)S/C1=C/c1ccc(O)c(O)c1 | 43.0 | -13.4
Cn1cc(C(c2ccc(Br)o2)c2cn(C)c3ccccc23)c2ccccc21 | 43.0 | -6.1
O=C(CN1c2ccccc2Sc2ccccc21)NN=Cc1cn(-c2ccccc2)nc1-c1ccc([N+](=O)[O-])cc1 | . | 2.8
CCN1CCCc2cc(C(=O)NCc3cccc(OC)c3)sc21 | 9.2 | -3.2
O=C(NCCOc1ccccc1-c1ccccc1)c1ccco1 | -0.5 | -1.3
COc1ccc(OC)c(C2N(c3cc(C)on3)C(=O)C3CCCN32)c1 (centres undefined) | -0.1 | -2.6
CCOc1cc(CNc2ccc3c(c2)CCC3)ccc1O | 51.4* | 1.1
Cc1ccc(C2CC(c3ccccc3Cl)=NN2C(=O)CN(C)C(=O)C2CC2)cc1 (centres undefined) | 88.2* | 0.6
COc1ccc(NC(=O)c2ccccc2C)c(OC)c1 | -1.5 | -0.1
CN(C)/C=C1\N=C(c2ccccc2)c2cc(Cl)ccc2N(C)C1=O | 51.0* | 3.4
CCCNC(=O)N1CCCN(C2CCN(Cc3ccccc3)C2=O)CC1 (centres undefined) | -5.9 | 0.9
CN(C)c1ccc(NC(=O)CCc2ccccc2)cc1 | 17.4 | -1.3
Cc1ccccc1CNC(=O)c1csc(-c2cn(C)c3ncccc23)n1 | 71.8* | -1.3
COc1ccc(-c2ccccc2[C@H]2[C@@H]3C=CCC[C@@]3(C)C(=O)N2Cc2ccccc2)cc1 | 67.0* | -3.0
SMILES | mHTT-CaM PPI inh | Pf apPOL inh
Cc1cc(C(=O)Nc2nc3c(C)cc(Cl)cc3s2)on1 | -5.6 | 2.7
CC1(C)CC(=O)C2=C(C1)NC1=C(C(=O)c3ccccc31)C2c1ccc([N+](=O)[O-])o1 (centres undefined) | 55.0* | -3.4
Cc1ccc(C2CN(C(=O)c3ccc(Cl)cc3)CC2C(=O)N2CCCC2)cc1 (centres undefined) | 23.1 | -2.5
CS(=O)(=O)N1CCC(C(=O)N2CCC(COCc3ccccc3)CC2)CC1 | -8.3 | -9.8
Cn1c(=O)c2nc3ccc(NC(=O)CCC(=O)O)cc3nc2n(C)c1=O | 5.0 | -5.6
COc1ccccc1CNC(=O)c1ccc2c(c1)nc1n2CCCCC1 | -1.4 | -4.0
COc1cc(C2C=C(c3ccc(Cl)cc3)Nc3ncnn32)cc(OC)c1OC (centres undefined) | 76.0* | 0.4
CCN(Cc1ccccc1)C(=O)Cn1c(=O)n(-c2ccc(F)cc2)c(=O)c2sccc21 | -7.0 | 4.8
CCNC(=O)c1c(NC(=O)c2ccccc2)sc2c1CCCC2 | -12.2 | 1.1
O=C(CCNS(=O)(=O)c1ccc(Br)s1)NCCc1ccccc1Cl | -1.0 | 0.9
CCc1cc(-c2[nH]ncc2-c2ccccc2)c(O)cc1OC | 100.0* | -2.3
Cc1ccc(N2NC(=O)/C(=C\c3ccccc3OCC#N)C2=O)cc1Cl | 78.0* | 1.7
COc1ccc([C@@H]2C[C@H](c3ccccc3)Oc3cc(OC)c(OC)c(OC)c32)cc1 | 18.3 | -3.8
OC(COCC(c1ccccc1)c1ccccc1)Cn1cnc2ccccc21 (centres undefined) | 56.4* | -4.2
COc1ccc2ncc(C#N)c(N3CCC(C(=O)NCc4ccccc4)CC3)c2c1 | 7.0 | -3.5
O=C(Cc1c([N+](=O)[O-])cc([N+](=O)[O-])cc1S(=O)Cc1ccccc1)Nc1ccccc1 (centres undefined) | 84.0* | -2.8
C=CCOc1nc2c(c(=O)n(C)c(=O)n2C)n1C | 100.2*! | -2.3
O=C(Nc1cccc(Cl)c1)c1cc(S(=O)(=O)NCCc2ccccc2)ccc1F | 51.0* | -3.9
O=C(/C=C/c1ccccc1)Nc1c(-c2ccccc2)nc2ccccn12 | 61.0* | -6.6
